# Experimental data: PubChem BioAssay (EPA / NIEHS)
# Some structures have more than one record in an assay (separate samples or runs), and their calls can disagree. The source made the active and inactive calls. Rule for the calls: active = hit-call score of the fitted dose curve at least 0.9, where 1 is the maximum; inactive = score below 0.9.
# Read-out: urokinase plasminogen activator (uPA), PLAU (gene 5328)
# Assay: BSK_BE3C_uPA: BioMAP Diversity Plus: BE3C Assay for urokinase plasminogen activator (uPA) Biomarker Activity (AID 2283038);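 for outcome: uPA read one day after compound addition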
# Conditions: primary human bronchial epithelial cells; actives raise or lower the signal
# Method: BSK_BE3C is a cell-based, multiplexed-readout assay that uses bronchial epithelial cell, a human lung primary cell, with measurements taken at 24 hours after chemical dosing in a 96-well plate.BSK_BE3CA is an assay component measured in the BSK_BE3C assay. It measures uPA antibody related to regulation of gene expression using ELISA technology.Data from the assay component BSK_BE3CA was analyzed into 1 assay endpoint. This assay endpoint, BSK_BE3CA, was analyzed with bidirectional fitting relative to DMSO as the negative control and baseline of activity. Using a type of binding reporter, gain or loss-of-signal activity can be used to understand changes in the signaling as they relate to the gene PLAU. Furthermore, this assay endpoint can be referred to as a primary readout, because this assay has produced multiple assay endpoints where this one serves a signaling function. To generalize the intended target to other relatable targets, this assay endpoint is annotated to the protease intended target family, where the subfamily is serine protease.
# The levels of cell surface (or secreted, indicated by the prefix "s") biomarker endpoints were measured by ELISA. Overt cytotoxicity to cells in confluent adherent cultures (all systems other than the BT system) was assessed by measuring total protein levels using sulforhodamine B (SRB) staining in parallel cultures at the time of biomarker measurements, indicated as SRB endpoints. For proliferation assays for adherent cell types, individual cell types are cultured at sub-confluence and relative cell numbers quantified by SRB staining at time points optimized for each system (48 h: 3C and CASM3C systems; 72 h: BT and HDF3CGF systems; 96 h: SAg system). SRB was performed by staining cells with 0.1% SRB after fixation with 10% TCA and reading wells at 560 nm.Viability and proliferation of PBMC (T cells) was quantified by Alamar Blue reduction for the SAg and BT systems. For PBMC viability (referred to as PBMC Cytotoxicity within the assay endpoint names), cells were plated (75,000/well in a 96-well plate) and then chemical samples added for 1 h before addition of activators, SEB and TSST-1 (20 ng/mL final concentration each). Cells were incubated for 90 h. Then, Alamar Blue (20 uL/well) (Invitrogen, Cat DAL1100) was added for 6 h, and the plates were read with a fluorescence microplate reader at 546/580 nm (excitation/emission). For PBMC proliferation, cells were plated and activated as above but incubated for only 16 h prior to addition of Alamar Blue. Plates were read after 6 h.
Structure (SMILES),outcome,AC50
O=P(Oc1ccccc1)(Oc1ccccc1)Oc1ccccc1,inactive,–
ClC(Cl)(Cl)c1ccccc1,inactive,–
CCOP(=S)(OCC)SCSCC,inactive,–
NC(=O)C(F)(F)C(F)(F)F,inactive,–
CCNc1nc(Cl)nc(NC(C)(C)C)n1,inactive,–
COC(=O)C(F)(F)C(F)(F)OC(F)(C(F)(F)F)C(F)(F)OC(F)=C(F)F (stereo not given),inactive,–
OCC1CO1 (stereo not given),inactive,–
O=C(O)C=CC(F)(C(F)(F)F)C(F)(F)F,inactive,–
CCCCc1ccccc1,inactive,–
CCC1(c2ccccc2)C(=O)N=C(O)NC1=O (stereo not given),inactive,–
c1ccc(OP(Oc2ccccc2)Oc2ccccc2)cc1,inactive,–
OCC(F)(F)OC(F)(F)C(F)(F)OC(F)(F)C(F)(F)OC(F)(F)F,inactive,–
CSC(C)(C)C=NO,inactive,–
O=C(O)C(F)(F)OC(F)(F)C(F)(F)OC(F)(F)F,inactive,1420 nM (active)
Nc1ccc([N+](=O)[O-])cc1Cl,inactive,–
CCOP(=S)(OCC)SCSc1ccc(Cl)cc1,inactive,–
N#Cc1cc([N+](=O)[O-])ccc1N,inactive,–
c1ccc2c(c1)Nc1ccccc1S2,inactive,–
COP(=O)(O)OC,inactive,–
CCOP(=S)(OCC)SCn1nnc2ccccc2c1=O,inactive,–

Structure (SMILES),outcome,AC50
[N-]=[N+]=[N-],inactive,–
CCCCOCCOP(=O)(OCCOCCCC)OCCOCCCC,inactive,–
O=[N+]([O-])c1ccccc1,inactive,–
O=C(O)C(F)(F)C(F)(F)C(=O)O,inactive,–
CC(C)(C)c1ccc(O)cc1,inactive,–
Cc1ccc(N)cc1N,inactive,–
O=P(OCC(Br)CBr)(OCC(Br)CBr)OCC(Br)CBr (stereo not given),inactive,–
CN(C)C(=O)Cl,inactive,–
Cc1c([N+](=O)[O-])cc2c(c1[N+](=O)[O-])C(C)(C)CC2(C)C,inactive,–
FC(F)(F)C(F)(C(F)(F)F)C(F)(F)C(F)(F)CC1CO1 (stereo not given),inactive,–
CCN(CC)c1ccccc1,inactive,–
CCCCC(CC)COP(=O)(Oc1ccccc1)Oc1ccccc1 (stereo not given),inactive,–
CCCN(CCC)c1c([N+](=O)[O-])cc(C(C)C)cc1[N+](=O)[O-],inactive,–
O=P1(N(CCCl)CCCl)NCCCO1 (stereo not given),inactive,–
CCOC(=O)c1ccccc1C(=O)OCC,inactive,–
CCOP(=S)(S)OCC,inactive,–
OCC(F)(F)OC(F)(F)C(F)(F)OC(F)(F)CO,inactive,–
CCC(C)(C)c1ccc(O)cc1,inactive,–
CCOS(=O)(=O)OCC,inactive,–
